# Assay results reported in PubChem BioAssay (NCI).
# About 83,000 compounds went through this panel and 20% of them were active in at least one assay; those are over-represented in the sample as a whole.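 Activity criterion: percent growth below 10, measured after cells in 96-well plates were exposed to a single compound concentration for 48 hours.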 Unmarked numbers belong to inactive results. Activity calls are given as the source filed them.
# Assays:
# Assay in all cases: NCI-60 one-dose screen, 48 h (100 = growth as untreated, 0 = no growth, -100 = all killed)
# Conditions in all cases: 10 µM unless noted
# T-47D breast = system: T-47D breast
# BT-549 breast = system: BT-549 breast
# MDA-MB-435 melanoma = system: MDA-MB-435 melanoma
# SW-620 colon = system: SW-620 colon
# MCF7 breast = system: MCF7 breast
# HCT-116 colon = system: HCT-116 colon
# HCC-2998 colon = system: HCC-2998 colon
# KM12 colon = system: KM12 colon
Compound,growth (T-47D breast),growth (BT-549 breast),growth (MDA-MB-435 melanoma),growth (SW-620 colon),growth (MCF7 breast),growth (HCT-116 colon),growth (HCC-2998 colon),growth (KM12 colon)
Cc1ccc(C(c2c(O)c3cc(Br)ccc3[nH]c2=O)c2c(O)c3cc(Br)ccc3[nH]c2=O)cc1,71.6%,87.4%,86.3%,102%,80.2%,82.4%,94.4%,88.2%
C=C(C)[C@@H]1CC[C@]2(C(=O)NCCCN(CCC#N)CCC#N)CC[C@]3(C)[C@H](CC[C@@H]4[C@@]5(C)CCC(=O)C(C)(C)[C@@H]5CC[C@]43C)[C@@H]12,102%,95.5%,105%,101%,92.8%,97.3%,108%,104%
N#C/C(=C\c1ccc(Br)cc1)n1nnc2cccc(F)c21,21.7%,17.6%,-18% (active),-48% (active),12.6%,2.67% (active),19.2%,7.22% (active)
CCN1C(=O)N(CC)C2C1NN=c1s/c(=C3\C(=O)Nc4ccccc43)c(=O)n12 (configuration not stated),15.6%,59.8%,-27.3% (active),26.1%,28.7%,14.2%,31.8%,15.1%
CC(=O)NCCCS(=O)(=O)O,102%,110%,99.9%,90.9%,101%,98.5%,102%,102%
COc1cc2ncnc(Nc3ccc(C(=O)/C=C/c4ccc(C(F)(F)F)cc4F)cc3)c2cc1OC,131%,93.6%,84.2%,110%,64.6%,-62.7% (active),109%,83.4%
COc1ccc(/C(=C\c2ccccc2)C(=O)O)cc1OC,85.7%,102%,106%,97.4%,93.7%,102%,103%,103%
COc1ccc(C(O)c2cc3c(N)c(C(=O)Nc4ccc(Br)cc4)sc3nc2C)cc1 (configuration not stated),18.8%,50.8%,-39.8% (active),23.7%,18.6%,21%,46.7%,4.23% (active)
COc1ccc(C(=O)c2cc3c(N)c(C(=O)Nc4ccc(Cl)cc4)sc3nc2C)cc1,66.4%,79.5%,57.2%,64.3%,61.8%,54.6%,91.6%,70.2%
COc1ccc(C(=O)c2cc3c(N)c(C(=O)Nc4cccc5ccccc45)sc3nc2C)cc1,32.6%,45.1%,-6.84% (active),21.9%,19.4%,6.55% (active),20.8%,12.3%
Cc1cn(-c2cc(C(=O)Nc3cccc(C#Cc4cccc5[nH]nc(N)c45)c3)cc(C(F)(F)F)c2)cn1,54.2%,43.2%,41.7%,43.1%,64.8%,23.3%,62.8%,64.6%
C1=C2CNCC3=Cc4ccc5ccccc5c4OC23Oc2c1ccc1ccccc21,66.7%,79.9%,-69.7% (active),8.75% (active),12%,11.1%,56.9%,15.2%
CC(C)(C)OC(=O)N1C/C(=C\c2ccoc2)C(=O)/C(=C/c2ccoc2)C1,82.4%,102%,98.2%,56.8%,20.5%,21.7%,98.9%,88.8%
C=C1C(=O)O[C@H]2[C@H]1CC/C(COC(=O)NCCc1c[nH]c3ccc(Cl)cc13)=C\CC[C@@]1(C)O[C@@H]21,-40% (active),-52.9% (active),-91.5% (active),-87.4% (active),8.5% (active),-88.9% (active),55.1%,11.3%
Cc1cccc(Oc2ccc(Nc3ncnc4ccc(NC(=O)CN(C)C)cc34)cc2Cl)c1,39.4%,72.9%,34.5%,12.6%,22.7%,21.4%,13.3%,35.1%
CC(=O)Nc1ccc(C(=O)Nc2cc(-c3ccccc3)ccc2N)cc1,66%,102%,60.1%,59.3%,55.6%,50.1%,90.7%,73.2%
Nc1ncc(C#Cc2cncc(NC(=O)c3cccc(C(F)(F)F)c3)c2)c2cccnc12,76.3%,63.1%,22.9%,49.3%,4.41% (active),21.8%,47.1%,19%
COC(=O)CCCCCCCCC1(C)C=CC(C(C)O)=CC1 (configuration not stated),99.9%,108%,112%,91.2%,101%,99.7%,98.7%,99.8%
O=C(OCc1nc2nc(Cl)nc(N3CCOCC3)c2[nH]1)n1ccnc1,-49.2% (active),9.52% (active),-55.1% (active),-59.1% (active),4.72% (active),-82.4% (active),65.3%,13.7%
Cc1cc(NC(=O)c2cnc(N3CCN(CCOCCOCCOCCOCCC(=O)N[C@H](C(=O)N4C[C@H](O)C[C@H]4C(=O)N[C@@H](C)c4ccc(-c5scnc5C)cc4)C(C)(C)C)CC3)cn2)c2ncccc2c1,20.2%,-37.3% (active),-68.3% (active),-39.9% (active),4.01% (active),-60.3% (active),-80.6% (active),-64.6% (active)
O=C(N/N=C/c1ccc(O)c(O)c1)c1sc2ccccc2c1Cl,62.3%,84.4%,88.7%,75.2%,54.4%,80%,96.5%,89%
Cn1c(COC(=O)NCCn2ccnc2)nc2c(N3CCOCC3)nc(-c3ccccc3)nc21,-36.1% (active),-78.2% (active),-91.2% (active),-68.8% (active),-67% (active),-74.6% (active),-82.1% (active),-69.3% (active)
COc1ccc(C(O)c2cc3c(N)c(C(=O)Nc4cccc(Br)c4C)sc3nc2C)cc1 (configuration not stated),51.8%,42.3%,8.91% (active),25.9%,22.1%,13.2%,16.2%,11.1%
CN(Cc1ccccc1)c1nc(Cl)c(C2CC(c3ccc(Cl)cc3)=Cc3[nH][nH]c(=O)c32)s1 (configuration not stated),89.7%,67.7%,85%,99.8%,47.6%,94.2%,104%,103%
O=S(=O)(c1ccccc1)N1CCCc2ccccc21,96.5%,110%,110%,104%,96.8%,105%,103%,100%
CCCCCCCCCCCC(=O)C(CCCCCCCCCC)C(=O)Nc1ccccc1 (configuration not stated),92.1%,114%,110%,107%,108%,93.8%,101%,106%
c1ccc(CCSc2ncnc3nc[nH]c23)cc1,74.2%,117%,79.5%,94.1%,88.3%,88.1%,97.1%,93.6%

Compound,growth (T-47D breast),growth (BT-549 breast),growth (MDA-MB-435 melanoma),growth (SW-620 colon),growth (MCF7 breast),growth (HCT-116 colon),growth (HCC-2998 colon),growth (KM12 colon)
Cc1ccc2[nH]c(=S)n(-c3ccc(S(=O)(=O)Nc4ccc(Cl)nn4)cc3)c(=O)c2c1,96.7%,83.3%,102%,96.2%,95%,39.7%,104%,104%
COc1ccc(-c2nn(Cc3ccccc3)c3c2-c2oncc2CC3)cc1OC,84.8%,92.7%,95.2%,118%,87.7%,107%,107%,99.6%
CCN1C(=O)/C(=c2\sc3n(c2=O)NC2C(N=3)N(CC)C(=O)N2CC)c2ccccc21 (configuration not stated),36.3%,58.8%,-38.6% (active),39.5%,37.2%,12.9%,58.9%,20.1%
c1ccc(-c2nnc(Nc3ccc4c(c3)OCCO4)o2)c(NCc2ccncc2)c1,52.7%,-15.1% (active),-34.6% (active),27.9%,20%,4.92% (active),-22.3% (active),-38.3% (active)
CC(=O)c1cc2c(N)c(C(=O)Nc3cncc4ccccc34)sc2nc1C,93.8%,105%,43.6%,103%,91.6%,101%,106%,94.3%
CNC(=O)Nc1ccc(-c2nc(N3CCOCC3)nc3c2cnn3C2CCOCC2)cc1,-15.6% (active),-15.4% (active),-26.6% (active),12%,1.06% (active),12.7%,13.5%,12.8%
Nc1nc(N)nc(NCc2ccccc2)n1,98.2%,106%,112%,112%,95.8%,106%,94.7%,104%
N#CSCC1CC(O)(c2ccccc2)C(c2ccccc2)C(c2ccc(F)cc2)O1 (configuration not stated),9.18% (active),5.69% (active),-0.166% (active),-1.6% (active),5.64% (active),-63.9% (active),74.8%,4.67% (active)
CN1CCN(c2ccc3nc(-c4cc(C(C)(C)C)c(O)c(C(C)(C)C)c4)[nH]c3c2)CC1,63.2%,98.2%,0.049% (active),14.7%,35.6%,23.3%,25.2%,16.9%
Cc1ccc2[nH]c(=O)cc(-n3nncc3COc3ccc(C=O)cc3)c2c1,97.5%,90.8%,103%,99.4%,95.6%,108%,109%,106%
O=C1CCCCCCCCC(O)C(O)CCCC(c2cccs2)O1 (configuration not stated),71.8%,122%,99.3%,103%,95.9%,89.8%,118%,100%
O=C1Nc2c(ccc(Cl)c2Cl)/C1=C/c1ccc(O)cc1,61.2%,82.3%,101%,79.1%,54.1%,72.6%,80.5%,85.9%
N/C(=N\N=C\c1cc2ccccc2s1)N/N=C/c1cc2ccccc2s1,95.5%,78.5%,106%,103%,82.7%,-69.7% (active),103%,103%
O=C1NC(=S)NC(=O)C1=Cc1cccc(C=C2C(=O)NC(=S)NC2=O)c1,97.7%,87.5%,108%,106%,96.8%,-76% (active),107%,107%
NS(=O)(=O)c1cccc(NC(=O)C(=O)C2C(=O)Nc3ccccc32)c1 (configuration not stated),112%,109%,96.8%,94.5%,109%,93.3%,104%,103%
Cc1c2c(cc[n+]1Cc1ccc(F)cc1)c1ccc(OCc3cccc(F)c3)cc1n2Cc1cccc(F)c1,-75.8% (active),-88.3% (active),-91.8% (active),-87.6% (active),-76.7% (active),-92.1% (active),-92.5% (active),-98.8% (active)
Cc1[nH]n(C(=O)c2ccncc2)c(=O)c1N=Nc1ccc(F)c(Cl)c1,99.7%,103%,112%,99.8%,92.1%,103%,110%,105%
CC(N)C(=O)NNc1n[nH]c(=S)n1N (configuration not stated),98.6%,87.1%,96.1%,93.1%,93.7%,103%,102%,102%
C#Cc1cccc(NC(=O)Nc2cccc(N=C=S)c2)c1,100% [8.25 µM],102% [8.25 µM],97.3% [8.25 µM],104% [8.25 µM],86.1% [8.25 µM],95.5% [8.25 µM],105% [8.25 µM],106% [8.25 µM]
COc1cc(/C=C/C(=O)c2ccc(Nc3ncnc4ccccc34)cc2)cc(OC)c1,117%,26.9%,-39.2% (active),-66.1% (active),0.628% (active),-87.3% (active),-37.6% (active),-49.8% (active)
COc1ccc2c(Nc3ccc(NS(C)(=O)=O)cc3)c3ccccc3nc2c1,2.85% (active),49.9%,-11.1% (active),-31% (active),11.1%,2.19% (active),-60.9% (active),-13.2% (active)
COc1ccc(C2CC(c3cccc(Nc4ccncc4)c3)=NN2c2ccc(Cl)cc2)cc1 (configuration not stated),65.7%,105%,-85.4% (active),-89.4% (active),-16.8% (active),108%,-13.5% (active),-72.1% (active)
CC(=O)Nc1ccc(S(=O)(=O)NC2CCCCC2)cc1,90.9%,96.4%,105%,97.7%,96.9%,103%,102%,104%
Cn1c(=O)c2[nH]c(CCCc3nc4c([nH]3)c(=O)n(C)c(=O)n4C)nc2n(C)c1=O,96.4%,121%,111%,112%,92.8%,108%,112%,118%
O=C1Nc2ccccc2/C1=C\c1cccc(/C=C2/C(=O)Nc3ccccc32)n1,-51.6% (active),-86.4% (active),-73.6% (active),-75.9% (active),-69.9% (active),-65.6% (active),-84.1% (active),-83.1% (active)
COc1ccc2c(c1)OC1=C(C(=O)OC1)C2c1cc(OC)c(OC)c(OC)c1 (configuration not stated),66.3%,34.5%,-38.5% (active),23.2%,27.1%,19.3%,6.19% (active),13.1%
COc1ccc(C(=O)c2cc3c(N)c(C(=O)Nc4cccc(Br)c4C)sc3nc2C)cc1,54.6%,33.5%,-10.4% (active),23.4%,17.5%,6.78% (active),18.1%,11.3%
